The whole screen tested about 48,000 compounds, of which about 13,000 (27%) showed an effect of 50% or more. Some of the results follow.
System: Wolbachia pipientis
Experiment: Anti-Wolbachia Cell-Based Screen
Format: functional
Parameters: scale not given: in the data most compounds retested in dose-response had high values
Details: 5 µM

| Structure (SMILES) | Percent Effect |
| --- | --- |
| Cc1cc(CN2CCN(C(C)c3nc(C4CC4)no3)CC2)no1 (configuration not stated) | 2.927% |
| CCN(CC)C(=O)c1c(Br)cnn1CC | 113.9% |
| CC(C)Oc1ccc(CNC(=O)C2CCC(=O)N2)cn1 (configuration not stated) | 3.42% |
| O=C1CC(c2ccco2)c2sc(C(=O)O)c(-c3ccccc3)c2N1 (configuration not stated) | 3.632% |
| Cc1ncsc1C(=O)N1CCC(O)(Cn2c(C)cc3ccncc32)CC1 | 102% |
| CCn1ccnc1CN1CCCN(C(=O)c2cnc(C)cn2)CC1 | 120.4% |
| CC(C)c1noc(C2CCCN2C(=O)CN2CCc3ccccc32)n1 (configuration not stated) | -3.468% |
| NCc1cn(CC2CCCN(C(=O)NCCc3ccc(F)cc3)C2)nn1 (configuration not stated) | -14.7% |
| O=C(O)C(F)(F)F.O=C(c1ccc(F)cc1)N1CC[C@H]2[C@H]1CCN2CC1CCOCC1 | -29.44% |
| CCC(=O)N1CCN(c2cc(-n3cnc(C)c3C)nc(C)n2)CC1 | -0.8212% |
| O=C(NCc1ccc(CN2CCCCC2)cc1)Nc1cccnc1 | -23.63% |
| COCC(=O)NCc1cc(=O)n2c(n1)CN(Cc1cccs1)CCC2 | 97.08% |
| COc1ccccc1N1CCN(C(=O)CCn2ccc(C)n2)CC1(C)C | -8.619% |
| CC(c1cccc(-c2cn(Cc3ccoc3)nn2)c1)N(C)C (configuration not stated) | -9.392% |
| CCCN1CC(NC(=O)Nc2nc(C)n(C(C)C)n2)CC1=O (configuration not stated) | -10.65% |
| CNC(=O)[C@@H]1C[C@H](N)CN1Cc1cc2cc(OC)ccc2nc1O | 8.618% |
| N#Cc1ccc(C(=O)N(C2CC2)C2CC(=O)NC2=O)cc1 (configuration not stated) | -1.854% |
| Cc1ccc(C)c(OCC(O)CN(C)CC(=O)Nc2cc(C)on2)c1 (configuration not stated) | 16.51% |
| CC(C)(C)[S+]([O-])CCNC(=O)c1cccc2ncccc12 (configuration not stated) | -2.962% |
| O=C(N[C@]12CC1CN(C(=O)c1ccco1)C2)c1ccoc1 (some centres not stated) | -22.61% |
| CC(C)N(C)C(=O)c1ccc(Cl)c(NC(=O)COCC2CC2)c1 | -4.037% |
| Cc1cnn(CC2CN(c3cnc4ccccc4n3)CCO2)c1 (configuration not stated) | -7.583% |

| Structure (SMILES) | Percent Effect |
| --- | --- |
| COc1ccccc1N1CCN(C(=O)CSCC2CC2)C(C)C1 (configuration not stated) | 12.11% |
| O=C1CO[C@@H]2CN(S(=O)(=O)c3ccccc3F)C[C@H]2N1 | 96.68% |
| CCOCC1c2c(cnn2C)CCN1C(=O)c1ccncn1.O=C(O)C(F)(F)F (configuration not stated) | -13.88% |
| CCOCC1CN(C(=O)C2=CCCC2)Cc2cnn(C)c21 (configuration not stated) | 94.04% |
| CC(C)CCNC(=O)C1CCCN1C(=O)Nc1cccc(F)c1 (configuration not stated) | 134.2% |
| CC(C)(C)c1nc(CN2CCOC(Cn3cncn3)C2)cs1 (configuration not stated) | 103.7% |
| CO[C@H]1CN(Cc2cc(F)ccc2F)CC[C@@]12CCCO2 | 118.4% |
| Cc1n[nH]cc1CNCC1(c2ccccc2Cl)CCOCC1 | 10.52% |
| O=C(c1cccnc1)N1CCOCC2(CCN(c3ncccn3)C2)C1 (configuration not stated) | 104.1% |
| Cc1nn(CC(=O)N2CCCN(c3cccnn3)CC2)c(C)c1Cl | 1.564% |
| O=S1(=O)NCC2(CCCN(Cc3ccccn3)C2)Oc2ncccc21 (configuration not stated) | 140.3% |
| CCNC(=O)CN1CCN(c2ccnc3c(F)ccc(F)c23)CC1 | 11.86% |
| CCN(C)C[C@@H]1CN(S(=O)(=O)c2ccc(OC)cc2)C[C@@H]1CO | 9.662% |
| CCc1nsc(N2CCn3c(nnc3C(F)(F)F)C2)n1 | 3.315% |
| Cc1nc(NCc2cccnc2)c2c(n1)c(C)nn2C | -9.557% |
| CCC(CO)NC(=O)Nc1cc(F)ccc1Br (configuration not stated) | 7.156% |
| Cc1cc(-c2cc(F)ccc2C(=O)O)nc(C2CCCCN2C(C)C)n1 (configuration not stated) | 125.8% |
| CC[C@@]1(O)CCN(C(=O)c2ccc(-c3ccco3)cc2)C[C@H]1O | -5.125% |
| CCc1ccc(C(C)NC(=O)c2ccc(CS(C)(=O)=O)o2)cc1 (configuration not stated) | -17.56% |
| CCc1nc(C2CCCN2C(=O)c2c[nH]c(C)n2)no1 (configuration not stated) | -5.998% |
| CS(=O)(=O)c1ccc(OCCNCc2cccc(Cl)c2)cc1 | 6.711% |
| CC(C)CCC(=O)NCC(=O)N1CCCCCC1c1ccco1 (configuration not stated) | 14.42% |

| Structure (SMILES) | Percent Effect |
| --- | --- |
| COc1cccc2ccc(CN3CCN(c4ncccc4C)CC3)nc12 | 2.179% |
| CN(C)C(=O)CN1CCOCC2(CCN(CC3CCOC3)CC2)C1.O=C(O)C(F)(F)F.O=C(O)C(F)(F)F (configuration not stated) | -17.88% |
| Cc1occc(=O)c1OCc1noc(C(=O)NC2CCCC2)n1 | 110.2% |
| CCCNC(=O)c1nc2c(o1)CN(C(=O)CN(C)C)C2 | 2.652% |
| Cc1cnn(CC2CCCCN2C(=O)c2cccnc2N(C)C)c1 (configuration not stated) | 94.82% |
| O=C(NCc1ccccc1)c1nnc2ccc(N3CCOCC3)cc2n1 | 4.321% |
| CC(C)(C)OC(=O)NCC1CCN(C(=O)c2ccc(F)cc2F)C1 (configuration not stated) | 18.58% |
| N#Cc1ccc(NCCCN2C(=O)COc3ccccc32)nc1 | -5.647% |
| CC(C)NC(=O)C1CN(C(=O)c2ccco2)CC12CCOCC2 (configuration not stated) | 3.507% |
| COc1ccc(CNC(=O)Nc2ccc(CN3CCOC3=O)cc2)cc1 | 12.97% |
| Cc1nn(C)c(C)c1-c1ccnc(N(C)Cc2nc(C(C)C)no2)n1 | -10.91% |
| O=C(NCC1CCCCO1)c1ccc(-c2cccs2)[nH]c1=O (configuration not stated) | 23.71% |
| Cn1ccc2c(-c3ccc(NC4CC4)nn3)ccnc21 | -7.533% |
| CCOc1cccc(CCNC(=O)NC2CCc3[nH]ncc3C2)n1 (configuration not stated) | 4.598% |
| COc1ccc(CCNC(=O)CN2CCOCS2(=O)=O)cc1 | -7.481% |
| Clc1cc(Cl)cc(CN2CCC(NCc3cc[nH]n3)CC2)c1 | 16.8% |
| CSCCC(NC(=O)c1ccc2ccccc2n1)C(=O)NC(C)C (configuration not stated) | 0.7963% |
| COc1ncc(NS(=O)(=O)c2ccc(F)cc2F)cn1 | 7.047% |
| CCn1c(CN(C)C)nnc1C1CCN(Cc2cccc(OC)c2)CC1 | 12.38% |
| COc1ccccc1-c1noc(CN2CCCC2Cn2cccn2)n1 (configuration not stated) | -4.509% |
| COC(=O)CCN1CCCC1c1ccccc1Cl (configuration not stated) | -1.683% |
| COc1ccc(C(=O)Nc2ccccc2-c2ccc(=O)n(C)n2)cc1 | 17.03% |

| Structure (SMILES) | Percent Effect |
| --- | --- |
| CC(C)(C)C(=O)CN1CCc2ccccc2NCCC1=O | 91.03% |
| CCCS(=O)(=O)N1Cc2c(ncn2Cc2ccccc2)C[C@H]1C(=O)OC | -4.606% |
| COc1ccc(OC)c(C(O)CN2CCN(C3CCCC3)CC2)c1 (configuration not stated) | 3.384% |
| O=C1CC(NS(=O)(=O)c2cccc(F)c2)CN1 (configuration not stated) | 126.5% |
| O=S1(=O)CCC(n2nc(COc3ccccc3)nc2-c2cnccn2)C1 (configuration not stated) | -50.17% |
| Cc1nc(CN2C[C@@H]3CN(C(=O)c4cnccn4)C[C@@H]3C2)cs1.O=C(O)C(F)(F)F | 0.3524% |
| O=C(NCc1nnc2n1CCC2)c1ccc(Br)s1 | 111.9% |
| COCc1nc(C2CC2)nn1-c1ccccc1Cl | -16.97% |
| N#Cc1ccc(CNC(=O)NCCNC(=O)C2CCCC2)c(F)c1 | 4.725% |
| O=C(Nc1nncs1)c1ccc(-n2cnnn2)cc1 | -0.9565% |
| COc1ccc(-n2ccc(C(=O)NCCN3CCC(C)CC3)n2)cc1 | 99.65% |
| COC(=O)CCCn1ccnc1C(C)c1ccccc1 (configuration not stated) | 30.01% |
| CN(C)C(CNCc1nc(-c2ccsc2)no1)c1cccc(F)c1 (configuration not stated) | 29.87% |
| CCSCC(C)NCc1nncn1C1CCCCC1 (configuration not stated) | -19.08% |
| Cc1nc(-c2ccc(NCCc3ccc(O)cc3)nc2)[nH]c(=O)c1C | -6.931% |
| COC(=O)c1ccc(Cn2nc(C)cc2C)c(OC)c1 | -3.306% |
| CC1(c2cc[nH]n2)CCN(C(=O)c2ccc(Cl)cc2)CC1 | 120.3% |
| Cn1cccc1C(=O)NCc1cnc2n1CCN(C(=O)c1ccoc1)C2 | -3.453% |
| COCCN1Cc2ccccc2C2(CCN(C(=O)c3ccco3)CC2)C1 | 91.37% |
| CC1CCN(c2nc(O)cc(C3CC(=O)N(C4CCCCC4)C3)n2)CC1 (configuration not stated) | 162.6% |
| CCCOC1CCCN(C(=O)c2csc(S(N)(=O)=O)c2)C1 (configuration not stated) | 6.923% |
| CC(=O)NC1(C(=O)N(C)Cc2c(C)noc2C)CCCCC1 | -7.535% |

| Structure (SMILES) | Percent Effect |
| --- | --- |
| COc1ccc2[nH]cc(-c3ccnc(NC4CCCC4)n3)c2c1 | 98.2% |
| Cn1cccc1C(=O)N[C@H]1CN(Cc2ccoc2)[C@@H]2CCCO[C@H]12.O=C(O)C(F)(F)F | 107.4% |
| CCN1CC(C(=O)N2CC(Oc3ccccc3Cl)C2)CCC1=O (configuration not stated) | -27.16% |
| COCCC(=O)N1CCc2nc(N3CCOCC3)nc(NC(C)C)c2C1 | -19.12% |
| Cc1ncsc1C(=O)NCCSCc1cccs1 | -6.016% |
| CCc1noc(C(C)N(C)Cc2ccc(OC)c(OC)c2)n1 (configuration not stated) | 9.709% |
| O=C(Nc1ccnc(OC2CCOC2)c1)c1ccc(F)cc1Cl (configuration not stated) | -10.63% |
| CC(C)Nc1nc(O)cc(C(C)n2ncc3ccccc3c2=O)n1 (configuration not stated) | 144.2% |
| N#Cc1ccnc(NCc2cc3n(n2)CCCN(C(=O)C2CCC2)C3)c1 | 115.4% |
| CC(=O)N1CCC(c2ccnc(Nc3ccc(C)cn3)n2)C1 (configuration not stated) | 111.1% |
| O=C(O)C(F)(F)F.c1cnc(N2CCO[C@H]3[C@H](OCCN4CCCC4)CC[C@@H]32)nc1 | -8.905% |
| Cc1ccc([C@@H]2CN(C(=O)c3ccon3)C[C@H]2NC(=O)C2CC2)cc1 | -0.9032% |
| CN(C)c1ccc(NC(=O)N2CCCC2c2ccsc2)cn1 (configuration not stated) | 11.58% |
| COc1ncnc2c1CCN(C(=O)Cc1cccc(F)c1)CC2 | 3.249% |
| O=C(NCc1cccc(-n2cncn2)c1)NCC(C1CC1)C1CC1 | -15.59% |
| O=C(NCCOc1ncc(Cl)cc1Cl)NCc1ccncc1 | -21.42% |
| Cn1nc(CN2CCCCC2)c2c1CN(Cc1ccoc1)C2.O=C(O)C(F)(F)F.O=C(O)C(F)(F)F | -5.276% |
| COCCN1CCC2(CC1)CC(OCC1CC1)c1ccc(C)cc12 (configuration not stated) | -29.1% |
| Cc1cc(C(=O)NCc2ccc(F)cc2)c2c(C3CCNC3)noc2n1 (configuration not stated) | 105.3% |
